From ChEMBL document CHEMBL3988442, “University of Dundee, Small-Polar-MMV Screening Library” (2021)
Screen size: about 66,000 compounds; about 960 (1.5%) showed an effect of 50% or more. The sample as a whole holds a higher share of strong results than the screen did.

Test system: Trypanosoma brucei
Test: Trypanosoma brucei 72 hour study
Type: functional, organism-based
Parameters: scale not given: in the data most compounds retested in dose-response had high values

## CN(C)S(=O)(=O)N1C[C@@H](OCc2cccnc2)[C@H]2OCCC[C@H]21.O=C(O)C(F)(F)F
30 µM, 30.03 µM
  Percent Effect: -11.52%

## CN(Cc1cccc(OC(F)F)c1)Cc1nc2c(cnn2C)c(=O)[nH]1
30.3 µM, […]
  Percent Effect: -25.39%

## CN(CCS(=O)(=O)c1cc(Cl)ccc1Cl)CC(=O)Nc1cccc(F)c1
30 µM, 30.03 µM
  Percent Effect: -17.26%

## CN(CCS(=O)(=O)c1cc(Cl)ccc1Cl)CC(N)=O
30 µM, 30.03 µM
  Percent Effect: -15.71%

## CN(CCS(=O)(=O)c1cc(Cl)ccc1Cl)CC(=O)Nc1ccc(F)cc1
30 µM, 30.03 µM
  Percent Effect: 64.98%

## CC(=O)NC[C@]1(O)CCN(C(=O)c2ccc3c(c2)OCO3)C[C@H]1O
30.3 µM, […]
  Percent Effect: -26.03%

## c1cc2cc[nH]c2c(CC2CN(Cc3cscn3)C2)n1
30.3 µM, […]
  Percent Effect: -15.51%

## Cc1cnc(N2CCOCC3(CCN(c4ccccn4)C3)C2)nc1.O=C(O)C(F)(F)F.O=C(O)C(F)(F)F (configuration not stated)
30 µM, 30.03 µM
  Percent Effect: -35.16%

## CC(=O)NCC(=O)N1CCC2(CC1)C(=O)N(CC1CC1)c1ccccc12
30.3 µM, […]
  Percent Effect: -5.541%

## CN(C)C1CCCN(C(=O)c2cccc(-c3ncc[nH]3)c2)CC1 (configuration not stated)
30 µM, 30.03 µM
  Percent Effect: -3.463%

## CN(C)[C@H]1CCCCN(C(=O)c2cccc(-c3cccc(F)c3)c2)C1
30 µM, 30.03 µM
  Percent Effect: 59.87%

## CN(C)[C@H]1CCCCN(C(=O)c2cccc(N3CCS(=O)(=O)CC3)c2)C1
30 µM, 30.03 µM
  Percent Effect: 11.69%

## CCC(C)CNc1ccc2oc(COC)nc2c1 (configuration not stated)
30 µM, 30.03 µM
  Percent Effect: 94.42%

## COCc1nc2cc(NCc3ccncc3)ccc2o1
30 µM, 30.03 µM
  Percent Effect: 16.85%

## COCc1nc2cc(NCc3ccc(C)o3)ccc2o1
30 µM, 30.03 µM
  Percent Effect: 13.96%

## Cc1cccc(C(=O)N2CCN(CCC(C)C)CC2)n1
30.3 µM, […]
  Percent Effect: -20.29%

## CCCN1Cc2nc(N3CCCC3)ncc2C1=O
30 µM, 30.03 µM
  Percent Effect: 35.2%

## c1ccc(-c2nnc3ccc(N4CCC5(CCOC5)C4)nn23)cc1 (configuration not stated)
30 µM, 30.03 µM
  Percent Effect: 81.34%

## FC(F)c1nnc2ccc(N3CCC4(CCOC4)C3)nn12 (configuration not stated)
30 µM, 30.03 µM
  Percent Effect: -51.53%

## Cc1nnc2ccc(N3CCC4(CCOC4)C3)nn12 (configuration not stated)
30 µM, 30.03 µM
  Percent Effect: -17.43%

## c1cc(-c2n[nH]cc2-c2ccnc(N3CCCCCC3)n2)ccn1
30.3 µM, […]
  Percent Effect: 36.75%

## Cc1nc(-c2ccccc2F)sc1C(=O)N1CCN(C)CC1
30 µM, 30.03 µM
  Percent Effect: 37.21%

## CCOC(=O)N1CCN(C(=O)c2sc(-c3ccccc3F)nc2C)CC1
30 µM, 30.03 µM
  Percent Effect: 51.23%

## CC(=O)N1CCN(C(=O)c2sc(-c3ccccc3F)nc2C)CC1
30 µM, 30.03 µM
  Percent Effect: -46.44%

## CC(=O)N1CCO[C@H]2[C@H](OCCCn3cccn3)CC[C@@H]21.O=C(O)C(F)(F)F
30.3 µM, […]
  Percent Effect: -5.128%

## COc1cccc(CN(Cc2ccco2)Cc2cnc(C)n2C)c1.O=C(O)CC(O)(CC(=O)O)C(=O)O
30.3 µM, […]
  Percent Effect: 15.04%

## CN1C[C@@H](C(=O)N(C)C)[C@@]2(CCc3ccccc3C(=O)N2)C1.Cl
30.3 µM, […]
  Percent Effect: -15.68%

## CNc1nc(C)c(C(=O)N2CCCCC2CN2CCCCCC2)s1 (configuration not stated)
30 µM, 30.03 µM
  Percent Effect: 17.59%

## O=C(O)C(F)(F)F.O=C(O)C(F)(F)F.O=C(c1n[nH]c2c1CN(C1CCOC1)CC2)N1CCOCC1 (configuration not stated)
30.3 µM, […]
  Percent Effect: 0.9809%

## CN(C)CCN1C(=O)CCC12CCN(C(=O)c1cccnc1)CC2.O=C(O)C(F)(F)F.O=C(O)C(F)(F)F
30.3 µM, […]
  Percent Effect: 75.6%

## CN(C)CCN1C(=O)CCC12CCCN(C(=O)c1cccnc1)CC2.O=C(O)C(F)(F)F.O=C(O)C(F)(F)F (configuration not stated)
30.3 µM, […]
  Percent Effect: -25.41%

## CN(C)CCN1C(=O)CCCC12CCCN(C(=O)c1ccncc1)C2.O=C(O)C(F)(F)F.O=C(O)C(F)(F)F (configuration not stated)
30.3 µM, […]
  Percent Effect: -7.261%

## O=C(O)C(F)(F)F.c1coc(CN2CCO[C@H]3[C@H](OCC4CCCC4)CC[C@@H]32)c1
30.3 µM, […]
  Percent Effect: 1.448%

## Cc1csc(N2CCN(CC(=O)N3CCNC3=O)CC2C)n1 (configuration not stated)
10 µM
  Percent Effect: -102.2%

## CC(C)NC(=O)c1ccc2c(c1)nc1n2CCN(C(C)C)C1
30 µM, 30.03 µM
  Percent Effect: -14.37%

## CC(C)NC(=O)c1ccc2c(c1)nc1n2CCN(Cc2ccco2)C1
30 µM, 30.03 µM
  Percent Effect: -8.027%

## CC(C)NC(=O)c1ccc2c(c1)nc1n2CCN(c2ccccc2)C1
30 µM, 30.03 µM
  Percent Effect: 50.34%

## CN(CCO)CC1COCCN1C(=O)C1(c2cccs2)CCCC1.O=CO (configuration not stated)
30.3 µM, […]
  Percent Effect: 95.25%

## O=C(C[C@@H]1COC[C@H]2CN(C(=O)c3ccccn3)C[C@@H]12)N1CCCC1.O=C(O)C(F)(F)F
30 µM, 30.03 µM
  Percent Effect: -14.99%

## CN1CCN(Cc2ccncc2)C(=O)C12CCN(Cc1ccsc1)CC2.O=C(O)C(F)(F)F.O=C(O)C(F)(F)F.O=C(O)C(F)(F)F
30.3 µM, […]
  Percent Effect: -53.7%

## Nc1ncc(-c2ccc(Cl)cc2)c(C2CCCNC2)n1 (configuration not stated)
30.3 µM, […]
  Percent Effect: 28.09%

## Cc1csc2nc3n(c(=O)c12)CCN(Cc1ccccn1)CC3.Cl
30.3 µM, […]
  Percent Effect: -40.83%

## CC(=O)N(C)C1CCN(C(=O)c2cccc3c2ccn3C)CC1
30.3 µM, […]
  Percent Effect: 1.635%

## CN(Cc1ccco1)Cc1cncc2c1CCN(c1ncccn1)C2.Cl.Cl
30 µM, 30.03 µM
  Percent Effect: 54.64%

## Cl.Cn1ncc2c1CCCC2NCc1cccc(F)c1 (configuration not stated)
30.3 µM, […]
  Percent Effect: -9.663%

## Cc1c(C)n(-c2ccccn2)c2nc3c(c(N)c12)CCCCC3
30 µM, 30.03 µM
  Percent Effect: -26.49%

## COc1cccc([C@@H]2N[C@H](c3nccs3)Cc3ccsc32)c1OC
30.3 µM, […]
  Percent Effect: 100.1%
